The record followed here is PubChem BioAssay AID1376 (SRMLSC, 2008).

Each structure is given as a SMILES string. “And” between values parts separate entries of the source, which are not always exact repeats. Equal entries are not always repeated. The campaign covered roughly 220,000 compounds. About 530 (0.24%) were called active. No stated cut-off is given here; in the data, active means inhibition above about 13%; inconclusive means no clear call, values can overlap the other calls; inactive means below that. Only a selection was taken, and actives are over-represented in it overall. Results with a measured potency or affinity are listed apart.

In this assay the target is Bifunctional protein GlmU (Mycobacterium tuberculosis (strain ATCC 25618 / H37Rv)) (UniProt P9WMN3). Description: inhibition of mycobacterial GlmU enzyme – biochemical, glucosamine-1-phosphate acetyltransferase (AID 1376).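 Further: 0% = complete reaction with vehicle and 100% = reaction without substrate.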 The settings on record: M. tuberculosis GlmU acetyltransferase enzyme assay; hits give high values;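 tested at 30 µM in the primary screen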.
Chain of Bifunctional protein GlmU (Mycobacterium tuberculosis (strain ATCC 25618 / H37Rv)) (P9WMN3 whole entry, looked up): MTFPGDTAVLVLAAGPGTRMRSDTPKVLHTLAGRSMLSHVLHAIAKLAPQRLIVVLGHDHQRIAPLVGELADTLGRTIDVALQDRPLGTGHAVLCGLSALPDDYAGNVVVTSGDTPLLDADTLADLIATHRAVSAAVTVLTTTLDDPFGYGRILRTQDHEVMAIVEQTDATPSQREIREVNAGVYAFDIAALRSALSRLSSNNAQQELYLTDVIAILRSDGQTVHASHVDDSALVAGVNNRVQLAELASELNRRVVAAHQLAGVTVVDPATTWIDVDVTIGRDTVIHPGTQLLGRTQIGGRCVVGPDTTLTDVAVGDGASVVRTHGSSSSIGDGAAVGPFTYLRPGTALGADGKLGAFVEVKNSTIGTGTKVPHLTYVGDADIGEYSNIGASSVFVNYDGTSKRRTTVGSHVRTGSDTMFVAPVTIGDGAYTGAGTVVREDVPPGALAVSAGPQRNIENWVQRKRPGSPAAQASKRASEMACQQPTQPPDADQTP
In the case of `COCCCNc1nc2nonc2nc1N1CCN(C2CCCC2)CC1`, the inhibition (as a rule, the drop in the measured response relative to a control, in per cent) was -4.2% (inactive).

As to `CC(=O)Nc1ccc2nc3ccccc3nc2c1`, the inhibition is 3.15% (inactive).

On to `CCN(CC)c1ccc(N=Nc2ncn[nH]2)cc1`, for which the inhibition is -1.86% (inactive).

With `Cc1nnc(SCC(=O)Nc2ccc(-c3nc4ccccc4s3)cc2)s1`, the inhibition is 6.16% (inactive).

`CC(C)(C)OC(=O)N/N=C/c1c[nH]c2ccccc12`: the inhibition is 2.23% (inactive).

Consider `Cc1ccc(C(=O)N/N=C\c2ccc(-c3ccc(Cl)c(Cl)c3)o2)cn1`, for which the inhibition is -1.63% (inactive).

On to `CCC(C)NS(=O)(=O)c1ccc(S(=O)(=O)N(CCc2ccc(OC)c(OC)c2)Cc2cccs2)cc1` (configuration not stated), for which the inhibition was -1.89% (inactive).

Take `N#C/C(=C\c1ccc(C(=O)O)cc1)c1nc2sc3c(c2c(=O)[nH]1)CCCC3`: the inhibition was 14.3% (active).

Consider `Cc1occc1C(=O)N/N=C/c1ccccc1[N+](=O)[O-]`, for which the inhibition is -3.47% (inactive).

As to `CN1CCN(CC(=O)Nc2sc3c(c2C#N)CCC(C(C)(C)C)C3)CC1` (configuration not stated), the inhibition is 2.19% (inactive).

With `Cc1ccc(N/C=C(/C#N)c2ccsc2)cc1`, the inhibition was 1.11% (inactive).

As for `N#C/C(=C\c1ccc([N+](=O)[O-])cc1)c1ccccn1`, the inhibition was 3.91% (inactive).

Consider `CN(C)S(=O)(=O)c1ccc(C(=O)N2CCOCC2)cc1`, for which the inhibition was 9.61% (inactive).

`O=C(NCc1ccco1)c1ccc2c(c1)C(=O)c1ccccc1-2`: the inhibition was -0.25% (inactive).

Take `COc1nc(OC)nc(Oc2ccc(Cl)cc2[N+](=O)[O-])n1`: the inhibition was -2.5% (inactive).

Consider `O=C(O)CCSc1nc2ccccc2s1`, for which the inhibition is 13.3% (active).

Regarding `CC(=O)NC1=NC(=O)/C(=C/c2cc(C)n(-c3ccc(NC(C)=O)cc3)c2C)S1`, the inhibition was 3.45% (inactive).

Regarding `COC(=O)c1cc(OC)cc(O)c1C(=O)c1c(O)cc(C)cc1O`, the inhibition is 1.11% (inactive).

Consider `N#CCC(=O)N/N=C/c1cccc(Oc2ccccc2)c1`, for which the inhibition is 5.36% (inactive).

In the case of `COc1ccc(COc2ccccc2C(N)=O)cc1F`, the inhibition is 3.33% (inactive).

Regarding `CC(=O)c1ccc(NC(=O)CSc2nnc(-c3ccco3)c(-c3ccco3)n2)cc1`, the inhibition was 9.28% (inactive).

With `O=C(NCc1ccc(F)cc1)c1ccc(CS(=O)(=O)Cc2ccc(F)cc2)o1`, the inhibition is 0.32% (inactive).

On to `Oc1ccc(O)c(Cc2nc3ccccc3[nH]2)c1`, for which the inhibition was 14.4% (active).

In the case of `COc1ccc(Sc2ccc(/C=C3\C(=O)NN(c4ccccc4)C3=O)o2)cc1`, the inhibition is 7.34% (inactive).

Turning to `COc1ccc(C(CNC(=O)c2ccc(S(=O)(=O)N(C)C)cc2)N2CCCCC2)cc1` (configuration not stated), the inhibition is 0.14% (inactive).

Turning to `COc1ccc(OC)c(NC=C2C(=O)OC3(CCCCC3)OC2=O)c1`, the inhibition was 2.73% (inactive).

Regarding `COC(=O)Cc1c(C)c2ccc(OCc3nn[nH]n3)c(C)c2oc1=O`, the inhibition is 0.72% (inactive).

`COc1ccc(C(C(=O)NC2CCCC2)N(CC2CCCO2)C(=O)Cn2nnc(-c3ccc(C)o3)n2)cc1` (configuration not stated): the inhibition was 0.08% (inactive).

Turning to `COc1ccc(Cc2c(O)nc[nH]c2=O)cc1`, the inhibition is 22.8% (active).

Regarding `COc1ccccc1CNC(=O)CS(=O)Cc1nc(-c2ccccc2C)oc1C` (configuration not stated), the inhibition was -3.21% (inactive).

Regarding `CCc1ccc(C(=O)N/N=C/c2cccc3ccccc23)nc1`, the inhibition was -1.08% (inactive).

For `CCN(CC)c1ccc(/C=N/N2CCN(Cc3ccccc3Cl)CC2)c(O)c1`, the inhibition was 14.1% (active).

Regarding `Cc1ccc(S(=O)(=O)N(C)C/N=C(\N)N[N+](=O)[O-])cc1`, the inhibition was -3.35% (inactive).

As to `COc1ccc(NCC(=O)Nc2ccc(C#N)cc2)cc1Cl`, the inhibition was 1.17% (inactive).

With `O=C1c2cccnc2C(=O)N1C1CCCCC1`, the inhibition was 6.11% (inactive).

For `CC(Sc1nnc2ccccn12)C(=O)Nc1ccc(Cl)cn1` (configuration not stated), the inhibition is 8.91% (inactive).

As for `COc1ccc(/C=C/C(=O)NNc2cc(=O)n(C)c(=O)n2C)cc1OC`, the inhibition is 3.78% (inactive).

For the molecule `COc1cc(NC(=O)c2cccs2)c(C(=O)OCC(=O)c2cc(C)n(-c3ccc(F)cc3)c2C)cc1OC`, the inhibition was 3.27% (inactive).

Regarding `O=C1NC(=O)N(Cc2ccc(F)cc2)C(=O)/C1=C\c1ccc([N+](=O)[O-])s1`, the inhibition is 6.15% (inactive).

As to `CCc1sc(-c2ccccc2)nc1C(=O)OC`, the inhibition was -3.08% (inactive).

Regarding `NNC(=O)COc1ccc(-c2n[nH]c(C(F)(F)F)c2-c2ccc(Br)cc2)c(O)c1`, the inhibition was -2.65% (inactive).

In the case of `O=c1c2[nH]c3cccc(Cl)c3c2ncn1CCN1CCCCC1`, the inhibition is 0.41% (inactive).

On to `COc1ccc(/C=N/n2c(-c3n[nH]c4c3CCC4)n[nH]c2=S)cc1OC`, for which the inhibition was 14.3% (active).

Turning to `CCOc1ccc(N2C(=O)CC(n3nc(C)cc3C)C2=O)cc1` (configuration not stated), the inhibition was 1.73% (inactive).

Take `COc1ccc(C(=O)CSc2nnc(-c3ccco3)c(-c3ccco3)n2)cc1`: the inhibition is 12.8% (active).

In the case of `CN(C)c1nc(-c2ccccc2)nc(-c2ccc(Cl)cc2)c1C#N`, the inhibition is -2.64% (inactive).

On to `CCC(C)(C(=O)NC1CCCCC1)N(C)C(=O)c1ccccn1` (configuration not stated), for which the inhibition is 14.8% (active).

Consider `COc1ccc(C(=O)C2CCCN(C(=O)Cc3c(C)noc3C)C2)cc1OC` (configuration not stated), for which the inhibition is -6.51% (inactive).

Consider `CCCCOc1ccc(C2CCC(C(C)=O)C(C)C2)cc1` (configuration not stated), for which the inhibition was 13.4% (active).

`O=C(CS(=O)(=O)Cc1ccccc1)Nc1ccccc1Cl`: the inhibition was -1.63% (inactive).

As to `CCc1nc(-c2ccccc2)c2ccccn12`, the inhibition was 0.63% (inactive).

In the case of `CCn1c(SCC(=O)OCC(=O)N2c3ccccc3NC(=O)C2(C)C)nnc1-c1ccco1`, the inhibition was 3.17% (inactive).

For the molecule `COc1ccccc1N1CCN(C(=O)/C=C/c2c(Cl)nc3ccccn23)CC1`, the inhibition is 1.7% (inactive).

Regarding `CCCOC(=O)CSc1nc(N)c(C#N)c(-c2ccco2)c1C#N`, the inhibition is 2.41% (inactive).

As for `O=S(=O)(Nc1nc(CN2CCOCC2)nc2sc3c(c12)CCCC3)c1cc(F)ccc1F`, the inhibition is 2.36% (inactive) and -0.91% (inactive).

As for `C=CCn1c(Sc2ncc([N+](=O)[O-])s2)n[nH]c1=O`, the inhibition was 7.87% (inactive).

On to `COC(=O)c1c(C)n(-c2ccc(C)cc2)c2ccc(O)cc12`, for which the inhibition is -3.11% (inactive).

On to `CCOc1ccc(OCC(=O)c2c(O)c3ccccc3oc2=O)cc1`, for which the inhibition is 14.2% (active).

Regarding `COc1ccccc1N1CCN(CCN2C(=O)CC(=C3c4ccccc4-c4ccccc43)C2=O)CC1`, the inhibition is 4.68% (inactive).

For `COc1cccc(C(=O)O/N=C(\N)c2ccc([N+](=O)[O-])cc2)c1`, the inhibition was -5.75% (inactive).

On to `S=c1[nH]nc(COc2ccc(Cl)cc2)o1`, for which the inhibition is 13.3% (active).

With `O=S1(=O)c2ccccc2N=NN1Cc1cc(Cl)cc(Cl)c1`, the inhibition was 3.2% (inactive).

Consider `COc1ccc(NC2=C(Cl)C(=O)N(c3ccccc3)C2=O)c(OC)c1`, for which the inhibition was 4.46% (inactive).

For the molecule `CC(C)(CN=C1NS(=O)(=O)c2ccccc21)CNC(=O)CN1C(=O)c2ccccc2C1=O`, the inhibition is 0.96% (inactive).

For `CC12CCC(c3nnc(SCc4ccc(Cl)cc4)nc31)C2(C)C` (configuration not stated), the inhibition was 7.21% (inactive).

`CN(C)c1ccc(C=C(c2nnnn2-c2ccccc2)c2nnnn2-c2ccccc2)cc1`: the inhibition was -2.49% (inactive).

With `O=C(/C=C/c1ccccc1)c1c(O)n(CCc2ccccc2)c(=O)[nH]c1=O`, the inhibition is 1.89% (inactive).

Take `CCc1cccc(NC(=O)CCS(=O)(=O)c2cccc3nonc23)c1`: the inhibition was 0.23% (inactive).

For `COc1cccc(OC)c1C(=O)N1CCN(Cc2ccccc2C(F)(F)F)CC1`, the inhibition was 3.68% (inactive).

In the case of `O=C(NCc1n[nH]c(=S)n1-c1ccc(F)cc1)c1ccco1`, the inhibition is 3.33% (inactive).

In the case of `CSc1nc2ncc(C#N)cn2n1`, the inhibition was -5.13% (inactive).

Regarding `C=CCNC(=O)NS(=O)(=O)c1ccc(C)cc1`, the inhibition was 1.33% (inactive).

Regarding `CCC(C)(C)NC(=O)C(c1ccc(OC)cc1)N(CC1CCCO1)C(=O)CCC(=O)Nc1cc(C)on1` (configuration not stated), the inhibition is 5.67% (inactive).

With `O=c1c2ccccc2nc(N2CCCC2)n1-c1ccccc1`, the inhibition is 13.9% (active).

For the molecule `Cc1ccc(N2CC(C(=O)NCCC(C)C)CC2=O)cc1` (configuration not stated), the inhibition was 1.29% (inactive).

As to `CC1CCC/C(=N/Nc2nc3ccccc3s2)C1` (configuration not stated), the inhibition is 1.47% (inactive).

As for `CCCCCNC(=O)c1cc(S(=O)(=O)N2CCCC2)ccc1F`, the inhibition was 0.96% (inactive).

As to `COc1ccccc1C(=O)O/N=C(\N)c1ccccn1`, the inhibition is 6.05% (inactive).

Regarding `O=C(O)C1Nc2c(C(=O)N3CCOCC3)cccc2C2C=CCC12` (configuration not stated), the inhibition is 1.95% (inactive).

Consider `CCCCCOc1ccc(C(=O)N(Cc2ccco2)C2CCS(=O)(=O)C2)cc1` (configuration not stated), for which the inhibition is 2.23% (inactive).

As for `CCc1nnc(NC(=O)C2CCCN(S(=O)(=O)c3ccc(OC)cc3)C2)s1` (configuration not stated), the inhibition was -3.09% (inactive).

Regarding `CC(NC(=O)c1ccco1)C1COc2ccccc2O1` (configuration not stated), the inhibition was 1.62% (inactive).

For the molecule `C/C(=N\NC(=O)c1cccc(C)c1)c1cccc(NC(=O)c2ccco2)c1`, the inhibition was 21.3% (active).

Regarding `CCOC(=O)c1cnc(SCC(=O)c2ccc3c(c2)OCCO3)nc1N`, the inhibition was -5.31% (inactive).

In the case of `NC(=O)c1ccc(/C(N)=N/S(=O)(=O)c2cc(C(F)(F)F)cc(C(F)(F)F)c2)cc1`, the inhibition was 2.05% (inactive).

Turning to `CCn1c2ccccc2c2cc(NC(=O)CSc3nnc(-c4ccc(OC)cc4)n3N)ccc21`, the inhibition is 1.4% (inactive).

`O=C(CC(NC(=O)c1ccccc1Cl)c1ccccc1)NC1=NCCS1` (configuration not stated): the inhibition is 2.83% (inactive).

On to `Nc1nc(=S)c2ncn(C3OC(CO)C(O)C3O)c2[nH]1` (configuration not stated), for which the inhibition is 20.9% (active).

Take `Cc1[nH]ccc(=O)c1OCc1c(Cl)cccc1Cl`: the inhibition is -3.63% (inactive).

Regarding `CC(=O)NC(CCS(C)(=O)=O)C(=O)Nc1ccccc1` (configuration not stated), the inhibition is 2.39% (inactive).

As to `Cc1ccccc1NC(=O)Nc1cc(-c2ccccc2)nn1C`, the inhibition was -3.02% (inactive).

`O=C(c1ccc(O)cc1)c1ccc(C(=O)c2ccc(O)cc2)cc1`: the inhibition is -1.69% (inactive).
